For 14 molecules, binding signal results are on record in publication PMC12136788.

The labels stand for the following.
T1: UNK ZnF1-3 (human, UniProt Q9C0B0 31-174)
T1 sequence: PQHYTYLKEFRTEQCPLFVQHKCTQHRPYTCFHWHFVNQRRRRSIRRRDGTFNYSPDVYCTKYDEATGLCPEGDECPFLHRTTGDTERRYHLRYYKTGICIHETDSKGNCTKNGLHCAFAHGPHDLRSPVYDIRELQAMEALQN

B1: 62695852_62700603_289_3pUTR_ENSMUSG00000042211_ENSMUST00000048688|mouse|control|control (ssRNA)
RNA: GGGAGUUCUACAGUCCGACGAUCAGCUUCCGAGAGAGGCAUUCCAUGCACAUGAUGUCCUGUAGUGGCAGGUACCUGAAGAUAUGACAGAGCACUUCAUGUGACAGCUGGUUCAUGUAGUCCUUCUCUUCAUCGGCUGUCAUUCAACAGAGGAUUGAGCAUCA
B2: chr7:151048522:151048523:+_ENSG00000013374_ENST00000566856|hu_mus|hu_hu_hu_mus_True|58_78 (ssRNA)
RNA: GGGAGUUCUACAGUCCGACGAUCCUGUUUCUUAUUUAUUACGAUCUUGAUGUAAUUUUCUUGAAGUCCGAAAGUUUCAGCUAUUUUACACCUCAGGUCUCUACCAGUGACAUGCAAGCGGGUCUCCAACAAGCUUUUCUUAUCCAACAGAGGAUUGAGCAUCA
B3: chr14:78183846:78183847:+_ENSG00000119705_ENST00000557342|hu_hu|hu_hu_hu_mus_False|18_108 (ssRNA)
RNA: GGGAGUUCUACAGUCCGACGAUCUCUGUCUCAAAAAUCUUCAUCAGAUGUUUGAGCUCCGUGCAAAGCCUUUGCUCUUUGAGCUUGAACGUGGAUCUAUGGGAGGGAAAGCACUGUAUUUUCCUGUAAUUUUUUUUUUAAAGACAACAGAGGAUUGAGCAUCA
B4: chr1:220276048:220276049:+_ENSG00000067704_ENST00000302637|hu_hu|hu_hu_hu_mus_True|78_108 (ssRNA)
RNA: GGGAGUUCUACAGUCCGACGAUCGCAAACAGCUUCAUUGGCGGGAAUUGUCCAAGGUUGUGUGGUCCAAACUAAAACGCUAACAGGGGAUGAGGCAUCUGUAAGAGACUCCAACUUCGGAGGAGGUCUCAGGAGGGGGAAUCUCAACAGAGGAUUGAGCAUCA
B5: 27242051_27281840_773_CDS_ENSMUSG00000009621_ENSMUST00000056176|mouse|control|control (ssRNA)
RNA: GGGAGUUCUACAGUCCGACGAUCCAGCUCACUGUUUCUUAGUCCAAAUUUGUCAUGGCAGACUUUGAGGAAGGUGCGAAUAUUCUUCAGACACAAGAACUGGGACAUCUGCGGCCGGAAGUUGAUGUCCUUAAGGUCGAUGGACAACAGAGGAUUGAGCAUCA
B6: chr20:43533646:43533647:+_ENSG00000166913_ENST00000353703|hu_mus|FALSE|FALSE (ssRNA)
RNA: GGGAGUUCUACAGUCCGACGAUCGAAAUUCAGCGCCAGGCCGAGGCGAAUCGGGUGUGUAGGCUGCAUUUCUUUCUUGCUGAUUUCAAAUGCUUCUUGGUAAGCCUGCUGGGAGUUGGACACCGUGGUUUGUUUAUUUUCUCCCAACAGAGGAUUGAGCAUCA
B7: chr1:171751117:171751118:+_ENSG00000010165_ENST00000361735|hu_hu|motif|central (ssRNA)
RNA: GGGAGUUCUACAGUCCGACGAUCCUUUUAGGUAAGAGGUUCAUGUUCCUACUGCCGAAGCUGCGUUUUCAAGACUCCCCGGUUCCCUGUGAGAUACCAUUUGAGGAGCUUGCCCACCACACGCAGGCUCCGGGACACUGCAGUCAACAGAGGAUUGAGCAUCA
B8: chr10:120833061:120833062:-_ENSG00000107581_ENST00000369144|perfect_dup|motif|central (ssRNA)
RNA: GGGAGUUCUACAGUCCGACGAUCUUGGGACUCUUCUUUAGCAGCUUCUGUUUUUUCCUCUGCUAAUUUCAAAUAUGCCCGGACAACAUCUUCUAAAGAUUUAAUGUUUACCUGUUGGCAUAUGUUCUUAUAUUGAUAUAACCCCAACAGAGGAUUGAGCAUCA
B9: 18861418_18861648_5666_CDS_ENSG00000157106_ENST00000446231|human|control|control (ssRNA)
RNA: GGGAGUUCUACAGUCCGACGAUCCAGCCUAGGGUCAUCCUCAUCUAAAGGAAUUUGACCAGCGUUGAGUUUAAGGAAAGUAAAGUAUGCACUGCAAGAGAGUUUGUACAGGCUGAAUAUUCUAUCUACAACUUUCCUCCACACCAACAGAGGAUUGAGCAUCA
B10: chr11:48615247:48615248:+_ENSMUSG00000020372_ENSMUST00000020640|perfect_dup|FALSE|FALSE (ssRNA)
RNA: GGGAGUUCUACAGUCCGACGAUCUCCAUCCCAGGAGCCUGAGAGGGCAAACUGGCCAUCUGAGGAGAUAACCACAUCACUAACAAAGUGGGAGUGACCCCGCAGAGCACGCUGUGGAAUUCCAUAGUUGGUCUCAUCCCUGGUCAACAGAGGAUUGAGCAUCA
B11: chr5:110835399:110835400:-_ENSG00000164211_ENST00000296632|hu_hu|motif|central (ssRNA)
RNA: GGGAGUUCUACAGUCCGACGAUCUGAGAGCCUGUCUCAAAAUUUAAAAAAAAAAAAGUGAAAAUGCCCUCUCUUAGAUAGCGGUUUACUUUAGGAAUAAAACCAAACAUUGUACUAGUGAACCAAAAACAUUUCAAAUUUUUCCAACAGAGGAUUGAGCAUCA
B12: chr1:39494564:39494565:+_ENSG00000168653_ENST00000372967|hu_hu|hu_hu_hu_mus_True|68_78 (ssRNA)
RNA: GGGAGUUCUACAGUCCGACGAUCAUGCAUUCGCCUCAUCGUUUUGUACCGAAGCAAACACUCUACGAAAUCAUCAUACUCUAUCUUGCACUCCUUUUUCGCCCGGGUCCCACCGAUCCCGUGUGCACACUCUAUCCACUCUUUCAACAGAGGAUUGAGCAUCA
B13: chr14:66974463:66974464:+_ENSMUSG00000022044_ENSMUST00000074523|mus_hu|mus_mus_mus_hu_False|18_58 (ssRNA)
RNA: GGGAGUUCUACAGUCCGACGAUCUUGUAGGACGACUUAUUCAGGGGAUCGGCCAGGAAGCAGGAGCAGAACAAGGACACUAGUGGGAGCUCCUUCAUCUUCUCUUUGUAGGCAGCAAGAGUCAUGUUUCUGGGAUCUGGUGGCCAACAGAGGAUUGAGCAUCA
B14: chr5:125866394:125866395:-_ENSMUSG00000008348_ENSMUST00000136312|mus_hu|FALSE|FALSE (ssRNA)
RNA: GGGAGUUCUACAGUCCGACGAUCACAACUUUAUUGAAAGGAAAGUGCAAUGAAAUUUGUUGAAACCUUAAAAGGGGAAACUUAGACACCCCCCCUCAAGCGCAGGACCAAGUGCAGAGUGGACUCUUUCUGGAUGUUGUAGUCCAACAGAGGAUUGAGCAUCA

The full ranking holds about 24,000 sequences; the median of “enrichment r” is about 0.99, and the highest 2% start at about 3.7. These entries were drawn from the full list.

The target in the test is T1, UNK ZnF1-3. Put plainly: nsRBNS (natural sequence RNA bind-n-seq); RBNS binding buffer (assumed for nsRBNS): 25 mM Tris pH 7.5, 150 mM KCl, 3 mM MgCl2, 0.01% Triton X-100, 500 ug/ml BSA, 20 U/ml SUPERase-In, 4 C; UNK is unkempt and MSI1 is Musashi-1; names of the RNAs are library labels; protein concentration not given here; high values mean tight binding.
B1 yielded a binding signal of 1.2 enrichment R.
Consider B2, for which the binding signal came to 0.64 enrichment R.
For B3 the value was 1.24 enrichment R; for B4, 1.64 enrichment R; for B5, 1.21 enrichment R.
Molecule B6 had a binding signal of 0.604 enrichment R.
The molecule B7 had a binding signal of 0.55 enrichment R.
In turn, B8 returned a binding signal of 0.789 enrichment R.
With B9, the binding signal was 1.36 enrichment R.
The molecule B10 came in with a binding signal of 1.14 enrichment R.
On to B11, for which the binding signal is 1.93 enrichment R.
Regarding B12, the binding signal was 0.667 enrichment R.
B13 yielded a binding signal of 2.28 enrichment R.
For B14, the binding signal turned out to be 1.57 enrichment R.
